Measured values as given in PubChem BioAssay AID1159580 (chemical genetic matrix, 2015).
“And” between values parts separate entries of the source, which are not always exact repeats. Equal entries are not always repeated. In all, about 5,500 compounds went through this assay and about 2,000 (36%) were called active. Not shown: some 18% with an inconclusive outcome. Some of the results follow. A number with no mark means an inactive call. Rule as the data show it: active = normalized growth mostly below about 0.91 (no sharp cut-off); inconclusive = no clear call, values can overlap the other calls; inactive = mostly above about 0.92.

Test: chemical genetic growth profiling, strain panel (AID 1159580);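 also: tested at 20 µM; growth read once vehicle control cultures reached saturation at 30 °C; 1 = growth at the plate median or of vehicle wells; lower values mean less growth of the strain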
Conditions: S. cerevisiae deletion strains, growth OD

Which normalized growth (locus YAL013W, strain DEP1, active compounds read low) does the source give for O=C1C=CC2=C3c4cc(O)c(O)cc4CC3(O)COC2=C1O (centres undefined) here?
The normalized growth was 0.873 (active).

What about the normalized growth (locus YAL021C, strain ccr4, active compounds read low) of the same compound?
Its normalized growth is 0.933.

And the normalized growth (locus YAL026C, strain drs2, active compounds read low)?
Its normalized growth is 0.945.

And the normalized growth (locus YAL030W, strain snc1, active compounds read low)?
The normalized growth was 1.02.

And the normalized growth (locus YBL061C, strain skt5, active compounds read low)?
Its normalized growth is 0.993.

What about the normalized growth (locus YBR009C, strain hhf1, active compounds read low) of the same compound?
Its normalized growth is 0.999.

And the normalized growth (locus YBR021W, strain FUR4, active compounds read low)?
The normalized growth was 1.04.

And the normalized growth (locus YBR023C, strain chs3, active compounds read low)?
Its normalized growth is 0.949.

And the normalized growth (locus YBR171W, strain sec66, active compounds read low)?
The normalized growth was 1.06.

What about the normalized growth (locus YBR229C, strain ROT2, active compounds read low) of the same compound?
Its normalized growth is 0.996.

What about the normalized growth (locus YBR231C, strain swc5, active compounds read low) of the same compound?
Its normalized growth is 0.929.

What about the normalized growth (locus YBR279W, strain paf1, active compounds read low) of the same compound?
The normalized growth was 0.964.

And the normalized growth (locus YCL011C, strain gbp2, active compounds read low)?
The normalized growth was 1.02.

And the normalized growth (locus YCL016C, strain dcc1, active compounds read low)?
Its normalized growth is 1.01.

And the normalized growth (locus YCL029C, strain bik1, active compounds read low)?
Its normalized growth is 1.04.

What about the normalized growth (locus YCL061C, strain MRC1, active compounds read low) of the same compound?
The normalized growth was 1.01.

And the normalized growth (locus YCL069W, strain vba3, active compounds read low)?
The normalized growth was 1.03.

What about the normalized growth (locus YCR088W, strain abp1, active compounds read low) of the same compound?
The normalized growth was 1.05.

And the normalized growth (locus YDL005C, strain med2, active compounds read low)?
The normalized growth was 1.06.

And the normalized growth (locus YDL035C, strain GPR1, active compounds read low)?
The normalized growth was 0.904.

And the normalized growth (locus YDL040C, strain nat1, active compounds read low)?
Its normalized growth is 1.04.

And the normalized growth (locus YDL074C, strain BRE1, active compounds read low)?
Its normalized growth is 0.898.

What about the normalized growth (locus YDL101C, strain DUN1, active compounds read low) of the same compound?
The normalized growth was 0.946.

What about the normalized growth (locus YDL134C, strain PPH21, active compounds read low) of the same compound?
The normalized growth was 0.942.

What about the normalized growth (locus YDL185W, strain tfp1, active compounds read low) of the same compound?
The normalized growth was 0.997.

What about the normalized growth (locus YDL192W, strain arf1, active compounds read low) of the same compound?
The normalized growth was 0.998.

And the normalized growth (locus YDR001C, strain nth1, active compounds read low)?
The normalized growth was 1.04.

What about the normalized growth (locus YDR069C, strain doa4, active compounds read low) of the same compound?
The normalized growth was 0.896 (active).

What about the normalized growth (locus YDR101C, strain arx1, active compounds read low) of the same compound?
Its normalized growth is 1.06.

What about the normalized growth (locus YDR137W, strain rgp1, active compounds read low) of the same compound?
The normalized growth was 0.972.

What about the normalized growth (locus YDR159W, strain sac3, active compounds read low) of the same compound?
The normalized growth was 1.13.

And the normalized growth (locus YDR162C, strain NBP2, active compounds read low)?
Its normalized growth is 0.789 (active).

What about the normalized growth (locus YDR195W, strain ref2) of the same compound?
The normalized growth was 1.11.

What about the normalized growth (locus YDR297W, strain sur2, active compounds read low) of the same compound?
The normalized growth was 1.01.

What about the normalized growth (locus YDR318W, strain mcm21, active compounds read low) of the same compound?
The normalized growth was 1.01.

And the normalized growth (locus YDR334W, strain swr1, active compounds read low)?
Its normalized growth is 0.992.

And the normalized growth (locus YDR335W, strain msn5, active compounds read low)?
Its normalized growth is 1.01.

What about the normalized growth (locus YDR388W, active compounds read low) of the same compound?
Its normalized growth is 1.03.

What about the normalized growth (locus YDR392W, strain spt3, active compounds read low) of the same compound?
Its normalized growth is 1.03.

What about the normalized growth (locus YDR502C, strain sam2, active compounds read low) of the same compound?
Its normalized growth is 1.01.

What about the normalized growth (locus YEL003W, strain gim4, active compounds read low) of the same compound?
The normalized growth was 1.01.

And the normalized growth (locus YEL037C, strain rad23, active compounds read low)?
Its normalized growth is 1.01.

What about the normalized growth (locus YEL061C, strain CIN8 (second series), active compounds read low) of the same compound?
Its normalized growth is 1.04.

What about the normalized growth (locus YEL061C, strain CIN8, active compounds read low) of the same compound?
The normalized growth was 0.964.

And the normalized growth (locus YER015W, strain faa2, active compounds read low)?
Its normalized growth is 0.99.

And the normalized growth (locus YER016W, strain bim1, active compounds read low)?
Its normalized growth is 1.04.

What about the normalized growth (locus YER110C, active compounds read low) of the same compound?
The normalized growth was 1.05.

And the normalized growth (locus YER111C, strain swi4, active compounds read low)?
Its normalized growth is 1.01.

What about the normalized growth (locus YER155C, strain BEM2 (second series), active compounds read low) of the same compound?
The normalized growth was 1.03.

What about the normalized growth (locus YER155C, strain BEM2, active compounds read low) of the same compound?
Its normalized growth is 1.05.

What about the normalized growth (locus YER167W, strain BCK2, active compounds read low) of the same compound?
The normalized growth was 1.06.

And the normalized growth (locus YFR010W, strain ubp6, active compounds read low)?
Its normalized growth is 0.985.

And the normalized growth (locus YGL078C, strain dbp3, active compounds read low)?
The normalized growth was 1.02.

What about the normalized growth (locus YGL086W, strain mad1, active compounds read low) of the same compound?
The normalized growth was 1.02.

And the normalized growth (locus YGL167C, strain pmr1, active compounds read low)?
The normalized growth was 1.03.

And the normalized growth (locus YGL173C, strain kem1, active compounds read low)?
The normalized growth was 0.947.

What about the normalized growth (locus YGL227W, strain vid30, active compounds read low) of the same compound?
Its normalized growth is 1.06.

And the normalized growth (locus YGL240W, strain doc1, active compounds read low)?
The normalized growth was 1.11.

And the normalized growth (locus YGL248W, strain PDE1, active compounds read low)?
Its normalized growth is 0.934.

And the normalized growth (locus YGL253W, strain hxk2, active compounds read low)?
The normalized growth was 0.959.

What about the normalized growth (locus YGR078C, strain PAC10, active compounds read low) of the same compound?
The normalized growth was 0.957.

And the normalized growth (locus YGR135W, strain pre9, active compounds read low)?
Its normalized growth is 0.985.

What about the normalized growth (locus YGR229C, strain SMI1, active compounds read low) of the same compound?
Its normalized growth is 0.557 (active).

What about the normalized growth (locus YGR252W, strain gcn5, active compounds read low) of the same compound?
The normalized growth was 0.966.

What about the normalized growth (locus YHR013C, strain ard1, active compounds read low) of the same compound?
The normalized growth was 0.901.

And the normalized growth (locus YHR027C, strain rpn1, active compounds read low)?
Its normalized growth is 0.908 (active).

What about the normalized growth (locus YHR030C, strain SLT2, active compounds read low) of the same compound?
Its normalized growth is 0.999 and 0.987.

And the normalized growth (locus YHR079C, strain IRE1 (second series), active compounds read low)?
The normalized growth was 1.03.

What about the normalized growth (locus YHR079C, strain IRE1, active compounds read low) of the same compound?
Its normalized growth is 1.01.

And the normalized growth (locus YHR094C, strain hxt1, active compounds read low)?
Its normalized growth is 1.05.

And the normalized growth (locus YHR129C, strain ARP1, active compounds read low)?
The normalized growth was 0.967.

And the normalized growth (locus YHR142W, strain chs7, active compounds read low)?
The normalized growth was 0.943.

What about the normalized growth (locus YHR200W, strain rpn10, active compounds read low) of the same compound?
Its normalized growth is 1.03.

And the normalized growth (locus YIL066C, strain RNR3, active compounds read low)?
The normalized growth was 0.881.

And the normalized growth (locus YIL073C, strain SPO22, active compounds read low)?
The normalized growth was 0.812.

What about the normalized growth (locus YIL125W, strain kgd1, active compounds read low) of the same compound?
Its normalized growth is 1.01.

What about the normalized growth (locus YIR030C, strain dcg1, active compounds read low) of the same compound?
Its normalized growth is 1.03.

What about the normalized growth (locus YJL092W, strain hpr5, active compounds read low) of the same compound?
Its normalized growth is 1.04.

And the normalized growth (locus YJL095W, strain BCK1 (second series), active compounds read low)?
The normalized growth was 1.01.

What about the normalized growth (locus YJL095W, strain BCK1, active compounds read low) of the same compound?
The normalized growth was 0.926 and 1.02.

And the normalized growth (locus YJL115W, strain asf1, active compounds read low)?
The normalized growth was 1.05.

What about the normalized growth (locus YJL129C, strain trk1, active compounds read low) of the same compound?
Its normalized growth is 1.09.

What about the normalized growth (locus YJL134W, strain LCB3, active compounds read low) of the same compound?
Its normalized growth is 0.999.

And the normalized growth (locus YJL154C, strain vps35, active compounds read low)?
Its normalized growth is 1.03.

And the normalized growth (locus YJL164C, strain tpk1, active compounds read low)?
The normalized growth was 0.968.

What about the normalized growth (locus YJL166W, strain qcr8, active compounds read low) of the same compound?
Its normalized growth is 0.995.

What about the normalized growth (locus YJL168C, strain set2, active compounds read low) of the same compound?
The normalized growth was 1.01.

What about the normalized growth (locus YJL187C, strain SWE1 (second series), active compounds read low) of the same compound?
The normalized growth was 0.826 (active).

What about the normalized growth (locus YJL187C, strain SWE1, active compounds read low) of the same compound?
Its normalized growth is 0.986.
